Hits are enriched below; roughly 3.5% of the tested compounds scored in any of these assays.
CRE Fsk mod: modulators of forskolin-stimulated CRE signaling in CHO cells; CHO CRE-bla reporter (cAMP response element driving beta-lactamase), forskolin EC10, beta-lactamase ratio; Potency, µM (series often up to 38.2 µM), inactives show at the top dose activity change, negative = inhibition, actives largely listed as activators; 2.5% of 71,000 active; AID 662; active = well fitted activation curve with a large enough effect in the signal ratio, with a control signal flat, not every such curve was filed as active; inconclusive = small, poorly fitted or top-dose-only effect, or effect the other way, or a change in a side signal; the % refers to the signal ratio; note: % of control where 0% means no effect
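AC50 values, positive or negative, reflect shifts in EC10 NKH 477-induced CRE-bla reporter activity in CHO cells. Incubation lasted 3 h at 37 °C before CCF4 substrate (2 h, room temperature) and ratiometric 460/530 nm reading.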
HEK293 cAMP ctrl: counter-screen for TSHR agonists: cAMP increase in parental HEK293 | 2.5% of 73,000 active | Potency, µM (top dose mostly 57.1 µM), without a hit: at the highest dose activation, usual class: activators | parental HEK293 CNG cAMP sensor, membrane potential fluorescence; active = well fitted activation curve with a large enough effect; inconclusive = small, poorly fitted or top-dose-only effect; inactive = no such curve, though single readings can be large or run the other way; note: % of control where 0% means no effect; nearly all actives have a fitted effect of over 55% in size
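Counterscreen for endogenous-receptor signalling: CNG-channel HEK 293 cells report cAMP rise by membrane depolarization. After 60 min dye equilibration with 100 uM RO 20-1724, compounds incubated 30 min before bottom-read fluorescence at 590 nm.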
TSHR agonist: activates the human thyroid stimulating hormone receptor; HEK293-CNG-TSHR cells (CNG channel as cAMP sensor), membrane potential dye, cAMP; 0.48% of 73,000 active; Potency, µM (top dose mostly 57.1 µM), for the others: at the top dose activation, most hits filed as activators; P16473; active = well fitted activation curve with a large enough effect in the main read-out, with a control signal flat, not every such curve was filed as active; inconclusive = small, poorly fitted or top-dose-only effect, or a change in a side signal; inactive = no such curve, though single readings can be large or run the other way; % of control where 0% means no effect;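 note: the control signal comes from parental cells without the receptor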
Target sequence (P16473 whole entry, looked up): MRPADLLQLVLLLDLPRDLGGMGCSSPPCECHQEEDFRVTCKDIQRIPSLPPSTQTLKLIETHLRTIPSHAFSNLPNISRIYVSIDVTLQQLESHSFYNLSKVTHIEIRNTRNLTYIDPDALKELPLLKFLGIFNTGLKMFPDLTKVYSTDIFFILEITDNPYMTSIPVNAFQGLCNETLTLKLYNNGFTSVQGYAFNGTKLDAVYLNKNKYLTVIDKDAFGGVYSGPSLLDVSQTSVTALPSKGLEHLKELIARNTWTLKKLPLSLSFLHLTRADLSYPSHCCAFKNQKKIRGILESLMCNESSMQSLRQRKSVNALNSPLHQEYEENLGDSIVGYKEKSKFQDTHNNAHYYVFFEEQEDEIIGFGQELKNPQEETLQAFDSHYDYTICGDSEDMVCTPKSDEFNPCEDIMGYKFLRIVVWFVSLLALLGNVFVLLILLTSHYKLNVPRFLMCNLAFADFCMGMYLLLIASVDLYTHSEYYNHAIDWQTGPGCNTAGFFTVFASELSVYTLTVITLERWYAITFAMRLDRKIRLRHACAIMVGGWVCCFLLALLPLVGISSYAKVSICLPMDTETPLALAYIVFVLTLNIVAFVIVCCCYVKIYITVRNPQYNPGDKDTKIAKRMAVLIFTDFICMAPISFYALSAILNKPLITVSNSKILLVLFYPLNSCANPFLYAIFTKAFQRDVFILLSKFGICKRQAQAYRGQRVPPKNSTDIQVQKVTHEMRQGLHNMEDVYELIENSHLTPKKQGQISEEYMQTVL
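cAMP rise detected as CNG-channel membrane depolarization by fluorescent dye (emission 590 nm), 30 min after compound, following 60 min dye loading containing 100 uM RO 20-1724 at room temperature. Cells: TSHR/CNG HEK 293, with parental CNG HEK 293 as control.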
Hsp90 Hop PPI: changes Hsp90-Hop TPR2A binding signal, up or down; AlphaScreen TPR2A-His6 binding biotin-Hsp90 C-terminal peptide; Potency, µM (highest dose often 57 µM), without a hit: at the top dose activity change, negative = inhibition; 0.44% of 71,000 active; active = well fitted curve in either direction with a large enough effect; inconclusive = small, poorly fitted or top-dose-only effect, or another doubt; note: % is set by controls: 0 for no effect and ±100 for the full control effect
IkB signaling: IkB pathway inhibition in ABC-DLBCL cells; 0.04% of 110,000 active; Potency, µM (highest dose often 57.1 µM), for the others: at the top dose IkBa stabilization activation; ABC-DLBCL IkBa-CBG/CBR dual luciferase ratio, 4 h; response scale: scaled: untreated 0%, proteasome inhibitor 100%; AID 445; active = well fitted curve in the direction sought with a large enough effect in the signal ratio, not every such curve was filed as active; inconclusive = small, poorly fitted or top-dose-only effect, or a change in a side signal; the % refers to the signal ratio;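 note: the direction sought is a rising ratio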
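Curves were fitted separately to fusion (green), unfused (red) and ratio luminescence, then classed by r2, magnitude and activity. Cells: OCI-Ly3, 4 h compound plus doxycycline at 37C; 10 uM MG-132 defined full response.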
Active calls of the source: *; ? = inconclusive; . = no result shown; [ ] = remark or other dose. Potency is the fitted concentration of half-maximal effect.

SMILES	CRE Fsk mod	HEK293 cAMP ctrl	TSHR agonist	Hsp90 Hop PPI	IkB signaling
COc1ccc(-c2oc3ncnc(NCCCN4CCOCC4)c3c2-c2ccc(OC)cc2)cc1	?	0%	2%	-6%	1%
COc1ccc(OC)c(CNC(=O)COc2cc(=O)n(C)c3ccccc23)c1	10µM*	-2%	2%[11.4 µM]	-1%	3%
CCCCC[C@H](O)c1cccc(OCc2ccc3ccccc3n2)c1	-14%	20µM*	?	12%	9%
CCN(CC)S(=O)(=O)c1ccc(NC2CCCc3ccccc32)nc1 (stereo not drawn)	3%	25µM*	?	6%	0%
C=CCn1c(O)c(C(CC)=NCc2cccnc2)c(=O)[nH]c1=O	13µM*	6%	2%	?	5%
CCCCOc1ccc(S(=O)(=O)n2c(C)nc3ccccc32)cc1	?	3.2µM*	?	?	?
COc1ccc(CNc2ncnc3ccc(-c4ccc(N(C)C)cc4)cc23)c(OC)c1	?	-50%	?	?	5%[11.4 µM]
CC(=O)Nc1ccccc1OCC(=O)c1cc(C)n(Cc2cccs2)c1C	-14%	10µM*	?	-13%	?
O=C(CSc1nc2ccccc2c(=O)n1Cc1ccco1)NCc1ccccc1	?	25µM*	?	?	0%
CCCn1c(-c2ccc(F)cc2)nc2c(N3CCN(C)CC3)nc(C)nc21	19%	16µM*	?	-6%	.
C=C1C(CCl)(CCl)C2(Cl)C(Cl)C(Cl)C1(Cl)C2(Cl)Cl (stereo not drawn)	?	18%	40µM*	13%	7%
Cn1c(SCC(=O)NC2CCCC2)nnc1-c1ccc(S(=O)(=O)N2CCOCC2)cc1	-7%	25µM*	?	1%	1%
CC(=O)Nc1nc2ccccc2n1CCN(C)C	7%	1%	-3%	-2%	0%
CSC(N)=NCCC[C@@H](N)C(=O)O	1%	13%	8%	-9%	1%
CCNc1nc(NCC)n2c(SCc3nc4ccccc4c(=O)[nH]3)nnc2n1	0.25µM*	1%	13%	-1%	0%
COc1ccc(CCNC(=O)CSc2nc(N)c3c(C)c(C)oc3n2)cc1OC	?	-2%	11%	-3%	-1%
COc1ccc2c(c1OC)C(=O)N(c1cccc(C)c1)C2	?	20%	.	-6%	3%
COc1ccc(/C=N/n2c(SC)nnc2-c2ccccc2)c(OC)c1OC	?	?	?	0%	5%
COc1ccc(-c2nc3cc(NC(=O)COc4ccccc4C)ccc3o2)cc1	.	.	.	.	-1%
CN(Cc1ccco1)c1nc(-c2ccccc2Cl)nc2ccccc12	?	23%	18%	8%	2%[11.4 µM]
CCOc1ccc(-n2c(SCc3ccccc3)nc3c([nH]c4ccccc43)c2=O)cc1	.	.	.	.	-1%
Cn1c(N2CCCC2)nc2c1c(=O)n(Cc1ccc(F)cc1)c(=O)n2C	3.2µM*	-10%	-2%	-3%	-3%
CC(=O)c1c(O)c(C)c(O)c2c1OC1=CC(=O)[C@H](C(C)=O)C(=O)[C@]12C	?	2%	2%	-2%	0%[11.4 µM]
Cc1cc2c(c(=O)n1C)C(Cc1ccccc1)C(C#N)=C(N)O2 (stereo not drawn)	13µM*	?	?	-5%	5%
O=C(c1cnccn1)N1CCC[C@@]2(CCN(Cc3cc(C(F)(F)F)cc(C(F)(F)F)c3)C2)C1	-4%	?	?	-3%	1%[11.4 µM]
SMILES	CRE Fsk mod	HEK293 cAMP ctrl	TSHR agonist	Hsp90 Hop PPI	IkB signaling
CN(Cc1ccco1)c1ncnc2ccc(-c3ccccc3C#N)cc12	2µM*	?	?	2%	-3%[11.4 µM]
O=C(CSCc1cnn(-c2ccccc2)c1-n1cccc1)Nc1ccc(F)cc1F	.	.	.	.	6%
COc1cc(OC)c(-c2nn3c(C4CCCCC4)nnc3s2)cc1OC	4µM*	6%	.	-4%	-4%
Cc1cccc(CNc2nc(-c3ccccc3CN(C)C)nc3ccccc23)c1	?	0.79µM*	?	-10%	-4%[11.4 µM]
CN(C)c1ncc2nc(-c3cccs3)c(=O)n(C3CC3)c2n1	?	9%	7%	4µM*	-4%[11.4 µM]
CCOc1ccc(OCC)c(NC(=O)CSc2nc3c(c(=O)n(C)c(=O)n3C)n2CC)c1	2µM*	12%	4%	0%	0%
COc1ccc(NC(=O)c2cc(Cl)ccc2NC(=O)c2ccco2)c(OC)c1	21%	25µM*	?	0%	?
Cc1cc(C)c(Cn2c(=O)n(CCCC(=O)NCc3ccco3)c(=O)c3ccccc32)c(C)c1	10µM*	17%	4%	-2%	-1%
COc1cccc(OC)c1OCCCSc1nc(C)cc(=O)[nH]1	?	1%	14%	-2%	10%
CCS(=O)(=O)N1CCc2cc(C(=O)NCc3ccccc3)ccc21	.	.	.	.	0%
c1ccc(-c2nnc(CN3CCCc4ccccc43)o2)cc1	-15%	8%	.	-21%	8%
O=C(c1cn(-c2ccccc2)nc1-c1ccc(Cl)s1)N1CCOCC1	-13%	-4%	25µM*	-3%	1%
O=c1c(-c2ccc(F)cc2)nc2cncnc2n1Cc1ccccc1	?	-26%	-15%	-13%	0%[11.4 µM]
Cc1ccc(-c2nn(-c3ccccc3)cc2C2SCC(=O)N2Cc2ccccc2)o1 (stereo not drawn)	?	13%	25µM*	-5%[2.3 µM]	?
CC1CCN(C(=O)C2Cc3ccccc3CN2S(=O)(=O)c2ccc(F)cc2)CC1 (stereo not drawn)	-1%	20µM*	?	6%	3%
NCCC[C@@H](CC(=O)N[C@@H]1CCNC[C@H]1C(=O)N[C@H](CC(=O)N[C@@H](CCC(=O)O)CC(=O)O)Cc1ccccc1)NC(=O)C[C@H](CO)NC(=O)[C@@H]1CCCC[C@H]1N	-9%	8%	5%	-20%	-2%
NC(N)=NCCSSCCN=C(N)N	-3%	-6%	.	0%	0%
COc1ccc(CCN(C)CCCOc2ccc(S(=O)(=O)c3[nH]c4ccccc4c3C(C)C)cc2)cc1OC	?	-55%	?	?	?
O=C(COc1ccc2c(c1)CCC2)N1CCc2ccccc21	-13%	25µM*	?	12%	?

Source: PubChem
